Source: PubChem BioAssay AID1159580 (chemical genetic matrix, 2015)
The whole screen tested about 5,500 compounds, of which about 2,000 (36%) were called active. About 18% were inconclusive and are not listed. Rule as the data show it: active = normalized growth mostly below about 0.91 (no sharp cut-off); inconclusive = no clear call, values can overlap the other calls; inactive = mostly above about 0.92. The list shows a part of the results.

Experiment: chemical genetic growth profiling, strain panel (AID 1159580);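 also: tested at 20 µM; growth read once vehicle control cultures reached saturation at 30 °C; 1 = growth at the plate median or of vehicle wells; lower values mean less growth of the strain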
Details: growth OD

Measured: normalized growth

CCCCOC(=O)c1ccccc1C(=O)OCCCC
active: S. cerevisiae deletion strains, locus YLR262C, strain YPT6 (second series), active compounds read low 0.838
inactive: S. cerevisiae deletion strains, locus YJR066W, strain TOR1, active compounds read low 0.92 | S. cerevisiae deletion strains, locus YJR075W, strain HOC1, active compounds read low 0.991 | S. cerevisiae deletion strains, locus YKL009W, strain mrt4, active compounds read low 0.941 | S. cerevisiae deletion strains, locus YKL068W, active compounds read low 0.977 | S. cerevisiae deletion strains, locus YKL085W, strain MDH1 (second series), active compounds read low 0.984 | S. cerevisiae deletion strains, locus YKL085W, strain MDH1, active compounds read low 0.984 | S. cerevisiae deletion strains, locus YKL160W, strain elf1, active compounds read low 0.985 | S. cerevisiae deletion strains, locus YKL190W, strain CNB1, active compounds read low 0.972 | S. cerevisiae deletion strains, locus YKR001C, strain vps1, active compounds read low 0.983 | S. cerevisiae deletion strains, locus YKR026C, strain gcn3, active compounds read low 0.986 | S. cerevisiae deletion strains, locus YKR091W, strain srl3, active compounds read low 0.982 | S. cerevisiae deletion strains, locus YLL001W, strain dnm1, active compounds read low 0.987 | S. cerevisiae deletion strains, locus YLL026W, active compounds read low 0.982 | S. cerevisiae deletion strains, locus YLL041C, strain sdh2, active compounds read low 0.975 | S. cerevisiae deletion strains, locus YLR027C, strain aat2, active compounds read low 0.974 | S. cerevisiae deletion strains, locus YLR039C, strain RIC1, active compounds read low 0.941 | S. cerevisiae deletion strains, locus YLR058C, strain SHM2, active compounds read low 0.968 | S. cerevisiae deletion strains, locus YLR102C, strain apc9, active compounds read low 0.982 | S. cerevisiae deletion strains, locus YLR113W, strain HOG1, active compounds read low 0.89 | S. cerevisiae deletion strains, locus YLR221C, strain rsa3, active compounds read low 0.957 | S. cerevisiae deletion strains, locus YLR258W, strain gsy2, active compounds read low 0.974 | S. cerevisiae deletion strains, locus YLR262C, strain YPT6, active compounds read low 0.931 | S. cerevisiae deletion strains, locus YLR268W, strain sec22, active compounds read low 0.96 | S. cerevisiae deletion strains, locus YLR320W, strain mms22, active compounds read low 0.924 | S. cerevisiae deletion strains, locus YLR330W, strain CHS5, active compounds read low 0.977 | S. cerevisiae deletion strains, locus YLR342W, strain FKS1 (second series), active compounds read low 0.875 | S. cerevisiae deletion strains, locus YLR342W, strain FKS1, active compounds read low 0.948 | S. cerevisiae deletion strains, locus YLR357W, strain rsc2, active compounds read low 1.02 | S. cerevisiae deletion strains, locus YLR370C, strain arc18, active compounds read low 0.99 | S. cerevisiae deletion strains, locus YLR371W, strain rom2, active compounds read low 0.974 | S. cerevisiae deletion strains, locus YLR384C, strain iki3, active compounds read low 0.99 | S. cerevisiae deletion strains, locus YLR418C, strain cdc73, active compounds read low 0.978 | S. cerevisiae deletion strains, locus YML016C, strain PPZ1, active compounds read low 0.992 | S. cerevisiae deletion strains, locus YML032C, strain rad52, active compounds read low 0.982 | S. cerevisiae deletion strains, locus YML120C, strain ndi1, active compounds read low 0.983 | S. cerevisiae deletion strains, locus YML124C, strain tub3, active compounds read low 0.975 | S. cerevisiae deletion strains, locus YMR058W, strain fet3, active compounds read low 0.992 | S. cerevisiae deletion strains, locus YMR078C, strain ctf18, active compounds read low 0.979 | S. cerevisiae deletion strains, locus YMR125W, strain sto1, active compounds read low 0.969 | S. cerevisiae deletion strains, locus YMR129W, active compounds read low 0.98 | S. cerevisiae deletion strains, locus YMR205C, strain PFK2, active compounds read low 0.949 | S. cerevisiae deletion strains, locus YMR223W, strain ubp8, active compounds read low 0.975 | S. cerevisiae deletion strains, locus YMR231W, strain pep5, active compounds read low 0.996 | S. cerevisiae deletion strains, locus YMR263W, strain SAP30, active compounds read low 0.977 | S. cerevisiae deletion strains, locus YMR307W, strain GAS1, active compounds read low 0.713 | S. cerevisiae deletion strains, locus YNL067W, strain RPL9B, active compounds read low 0.979 | S. cerevisiae deletion strains, locus YNL071W, strain lat1, active compounds read low 0.944 | S. cerevisiae deletion strains, locus YNL128W, strain TEP1, active compounds read low 0.98 | S. cerevisiae deletion strains, locus YNL153C, strain GIM3, active compounds read low 0.998 | S. cerevisiae deletion strains, locus YNL183C, strain NPR1, active compounds read low 0.911 | S. cerevisiae deletion strains, locus YNL209W, strain ssb2, active compounds read low 0.99 | S. cerevisiae deletion strains, locus YNL233W, strain BNI4, active compounds read low 0.994 | S. cerevisiae deletion strains, locus YNL248C, strain rpa49, active compounds read low 0.987 | S. cerevisiae deletion strains, locus YNL250W, strain rad50, active compounds read low 0.961 | S. cerevisiae deletion strains, locus YNL271C, strain bni1, active compounds read low 0.978 | S. cerevisiae deletion strains, locus YNL298W, strain CLA4, active compounds read low 0.966 | S. cerevisiae deletion strains, locus YNL307C, strain MCK1, active compounds read low 0.952 | S. cerevisiae deletion strains, locus YNL322C, strain KRE1 (second series), active compounds read low 0.981 | S. cerevisiae deletion strains, locus YNL322C, strain KRE1, active compounds read low 0.978 | S. cerevisiae deletion strains, locus YNR049C, strain mso1, active compounds read low 0.976 | S. cerevisiae deletion strains, locus YNR052C, strain pop2, active compounds read low 0.971 | S. cerevisiae deletion strains, locus YOL006C, strain TOP1, active compounds read low 0.94 | S. cerevisiae deletion strains, locus YOL012C, strain htz1 0.914 | S. cerevisiae deletion strains, locus YOL147C, strain pex11, active compounds read low 0.976 | S. cerevisiae deletion strains, locus YOR001W, strain rrp6, active compounds read low 0.979 | S. cerevisiae deletion strains, locus YOR061W, strain CKA2, active compounds read low 0.984 | S. cerevisiae deletion strains, locus YOR069W, strain VPS5, active compounds read low 0.977 | S. cerevisiae deletion strains, locus YOR070C, strain gyp1, active compounds read low 0.983 | S. cerevisiae deletion strains, locus YOR080W, strain dia2, active compounds read low 0.99 | S. cerevisiae deletion strains, locus YOR083W, strain WHI5, active compounds read low 0.98 | S. cerevisiae deletion strains, locus YOR106W, strain vam3, active compounds read low 0.916 | S. cerevisiae deletion strains, locus YOR136W, strain idh2, active compounds read low 0.988 | S. cerevisiae deletion strains, locus YOR144C, strain elg1, active compounds read low 0.973 | S. cerevisiae deletion strains, locus YOR184W, strain ser1, active compounds read low 0.943 | S. cerevisiae deletion strains, locus YOR231W, strain MKK1, active compounds read low 0.945 | S. cerevisiae deletion strains, locus YOR265W, strain rbl2, active compounds read low 0.986 | S. cerevisiae deletion strains, locus YOR270C, strain vph1, active compounds read low 0.846 | S. cerevisiae deletion strains, locus YOR290C, strain snf2, active compounds read low 0.975 | S. cerevisiae deletion strains, locus YOR316C, strain cot1, active compounds read low 0.977 | S. cerevisiae deletion strains, locus YPL055C, strain LGE1, active compounds read low 0.967 | S. cerevisiae deletion strains, locus YPL078C, strain atp4, active compounds read low 0.98 | S. cerevisiae deletion strains, locus YPL106C, strain sse1, active compounds read low 1.02 | S. cerevisiae deletion strains, locus YPL240C, strain hsp82, active compounds read low 0.969 | S. cerevisiae deletion strains, locus YPL241C, strain CIN2, active compounds read low 0.976 | S. cerevisiae deletion strains, locus YPL256C, strain CLN2, active compounds read low 0.973 | S. cerevisiae deletion strains, locus YPR119W, strain clb2, active compounds read low 0.974 | S. cerevisiae deletion strains, locus YPR141C, strain kar3, active compounds read low 0.978 | S. cerevisiae deletion strains, locus YPR163C, strain tif3, active compounds read low 0.97 | S. cerevisiae deletion strains, locus YPR167C, strain met16, active compounds read low 0.984 | S. cerevisiae deletion strains, strain wtn01, active compounds read low 0.965 | S. cerevisiae strains, strain wild type, active compounds read low 0.987
